Results from PubChem BioAssay (EPA / NIEHS).
The source made the active and inactive calls. The calls were made as follows: active = hit-call score of the fitted dose curve at least 0.9, where 1 is the maximum; inactive = score below 0.9.

Experiments:
Conditions in all cases: mRNA level, 48 h; actives raise or lower the signal
[1] = read-out: DNA damage-inducible transcript 3 (DDIT3), DDIT3 (gene 1649); experiment: LTEA_HepaRG_DDIT3: Life Technologies and Expression Analysis (LTEA) Assay for DNA damage-inducible transcript 3 (DDIT3) using HepaRG (AID 2283488)
Summary of the method: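 HepaRG plated 48 h, switched to serum-free induction medium, dosed 48 h (100 uM top, half-log, 8 pts, 0.5% DMSO, n=2); RNA isolated; DDIT3 by qRT-PCR; bidirectional curve fit vs DMSO.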

[2] = read-out: Pro-epidermal growth factor (Homo sapiens) (UniProt P01133); experiment: LTEA_HepaRG_EGF: Life Technologies and Expression Analysis (LTEA) Assay for Epidermal growth factor (EGF) using HepaRG (AID 2283489)
Summary of the method: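 qRT-PCR readout of EGF transcript after 48 h chemical exposure of HepaRG cells; eight concentrations from 100 uM down in half-log steps, duplicate wells, 0.5% DMSO vehicle. Bidirectional curve fitting against DMSO baseline.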

[3] = read-out: Early growth response protein 1 (EGR1) transcription factor, EGR1 (gene 1958); experiment: LTEA_HepaRG_EGR1: Life Technologies and Expression Analysis (LTEA) Assay for Early growth response protein 1 (EGR1) transcription factor using HepaRG (AID 2283490)
Summary of the method: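 Read-out is EGR1 mRNA level by qRT-PCR, normalized to three housekeeping genes and analysed for gain or loss of signal against 0.5% DMSO. Source cells: human HepaRG, treated 48 h at up to 100 uM in half-log dilutions.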

[4] = read-out: Ezrin (EZR), EZR (gene 7430); experiment: LTEA_HepaRG_EZR: Life Technologies and Expression Analysis (LTEA) Assay for Ezrin (EZR) using HepaRG (AID 2283491)
Summary of the method: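 Differentiated human HepaRG cells, 48 h after plating, were exposed in serum-free induction medium for 48 hours to eight half-log concentrations up to 100 uM in 0.5% DMSO. EZR mRNA was measured by TaqMan qRT-PCR, normalized to ACTB, GAPDH and POLR2A, and fitted bidirectionally against DMSO.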

[5] = read-out: Cytochrome P450 3A7 (Homo sapiens) (UniProt P24462); experiment: LTEA_HepaRG_CYP3A7: Life Technologies and Expression Analysis (LTEA) Assay for CYP3A7 using HepaRG (AID 2283492)
Summary of the method: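 CYP3A7 transcript levels were read by TaqMan qRT-PCR on Fluidigm arrays after 48 h chemical exposure of human HepaRG cells, with housekeeping-gene normalisation. Eight half-log concentrations up to 100 uM in 0.5% DMSO were tested in duplicate.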

CYP3A5 (gene 1577) = experiment: LTEA_HepaRG_CYP3A5: Life Technologies and Expression Analysis (LTEA) Assay for CYP3A5 using HepaRG (AID 2283493)
Summary of the method: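 HepaRG plated 48 h, switched to serum-free induction medium, chemicals added 48 h (max 100 uM, half-log, 0.5% DMSO). RNA isolated; CYP3A5 by TaqMan qRT-PCR. Gain/loss vs DMSO.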

[6] = read-out: Fatty Acid-Binding Protein 1 (FABP1), FABP1 (gene 2168); experiment: LTEA_HepaRG_FABP1: Life Technologies and Expression Analysis (LTEA) Assay for Fatty Acid-Binding Protein 1 (FABP1) using HepaRG (AID 2283494)
Summary of the method: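 HepaRG, 48 h post-plating switched to serum-free induction medium, then dosed 48 h (duplicate, 8 pts, ≤100 uM, 0.5% DMSO). RNA → Fluidigm TaqMan qRT-PCR, FABP1 normed to ACTB/GAPDH/POLR2A. Bidirectional curve fit vs DMSO.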

[7] = read-out: Cytochrome P450 4A22 (Homo sapiens) (UniProt Q5TCH4); experiment: LTEA_HepaRG_CYP4A22: Life Technologies and Expression Analysis (LTEA) Assay for Cytochrome P450 4A22 (CYP4A22) using HepaRG (AID 2283495)
Summary of the method: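 HepaRG, 48 h post-plating -> serum-free induction medium; dosed 48 h, duplicate, 8 conc. (100 uM top, half-log), 0.5% DMSO. Readout: CYP4A22 mRNA by qRT-PCR, ACTB/GAPDH/POLR2A normalization; gain/loss fit relative to DMSO.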

[8] = read-out: Cytochrome P450 7A1 (Homo sapiens) (UniProt P22680); experiment: LTEA_HepaRG_CYP7A1: Life Technologies and Expression Analysis (LTEA) Assay for Cytochrome P450 7A1 (CYP7A1) using HepaRG (AID 2283496)
Summary of the method: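 HepaRG cells plated 48 h, then switched to serum-free induction medium and exposed in duplicate for 48 h to 8-point half-log series from 100 uM in 0.5% DMSO. CYP7A1 mRNA by qRT-PCR (TaqMan), normalized to ACTB/GAPDH/POLR2A; bidirectional fit versus DMSO.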

[9] = read-out: Glutathione S-Transferase (GSTA2), GSTA2 (gene 2939); experiment: LTEA_HepaRG_GSTA2: Life Technologies and Expression Analysis (LTEA) Assay for Glutathione S-Transferase (GSTA2) using HepaRG (AID 2283497)
Summary of the method: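 HepaRG, 48 h dosing, 8-pt half-log CRC from 100 uM, 0.5% DMSO vehicle, n=2; RNA → Fluidigm TaqMan qRT-PCR; GSTA2 vs ACTB/GAPDH/POLR2A; gain/loss fit vs DMSO.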

[10] = read-out: Glutamate-cysteine ligase catalytic (GCLC), GCLC (gene 2729); experiment: LTEA_HepaRG_GCLC: Life Technologies and Expression Analysis (LTEA) Assay for Glutamate-cysteine ligase catalytic (GCLC) using HepaRG (AID 2283498)
Summary of the method: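 Read-out is GCLC transcript level by Fluidigm-based TaqMan qRT-PCR, normalized to three housekeeping genes and fitted in both directions relative to 0.5% DMSO. Human HepaRG cells received chemicals for 48 h, up to 100 uM.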

[11] = read-out: growth arrest and DNA damage 45 (GADD45G), GADD45G (gene 10912); experiment: LTEA_HepaRG_GADD45G: Life Technologies and Expression Analysis (LTEA) Assay for growth arrest and DNA damage 45 (GADD45G) using HepaRG (AID 2283499)
Summary of the method: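 HepaRG, 48 h exposure, top 100 uM, half-log 8-point series, 0.5% DMSO vehicle, duplicates. Readout: GADD45G transcript by qRT-PCR (Fluidigm array), housekeeping-normalised (ACTB/GAPDH/POLR2A). Bidirectional curve fit vs DMSO baseline.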

[12] = read-out: Glutamate-cysteine ligase regulatory (GCLM), GCLM (gene 2730); experiment: LTEA_HepaRG_GCLM: Life Technologies and Expression Analysis (LTEA) Assay for Glutamate-cysteine ligase regulatory (GCLM) using HepaRG (AID 2283500)
Summary of the method: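 Cells were plated, cultured 48 h, switched to serum-free induction medium, then dosed in duplicate for 48 h at eight half-log concentrations up to 100 uM. RNA was then profiled by qRT-PCR; gain or loss versus DMSO was fitted.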

[13] = read-out: Glutathione S-transferase M3 (GSTM3), GSTM3 (gene 2947); experiment: LTEA_HepaRG_GSTM3: Life Technologies and Expression Analysis (LTEA) Assay for Glutathione S-transferase M3 (GSTM3) using HepaRG (AID 2283501)
Summary of the method: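 qRT-PCR read-out of GSTM3 transcript, normalized to three housekeeping genes, from human HepaRG cells after 48 h chemical exposure. Eight-point half-log series, top 100 uM, 0.5% DMSO vehicle; gain or loss fitted relative to DMSO baseline.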

[14] = read-out: Heat shock 70 kDa protein 1 (HSPA1A), gene 3303; experiment: LTEA_HepaRG_HSPA1A: Life Technologies and Expression Analysis (LTEA) Assay for Heat shock 70 kDa protein 1 (HSPA1A) using HepaRG (AID 2283502)
Summary of the method: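 Readout is HSPA1A transcript level by microfluidic qRT-PCR, normalized to three housekeeping genes and analysed for gain or loss of signal relative to 0.5% DMSO. Human HepaRG cultures received test chemicals for 48 h at up to 100 uM.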

[15] = read-out: Hypoxia-inducible factor 1-alpha (Homo sapiens) (UniProt Q16665); experiment: LTEA_HepaRG_HIF1A: Life Technologies and Expression Analysis (LTEA) Assay for Hypoxia-inducible factor 1 (HIF1A) Trancription factor using HepaRG (AID 2283503)
Summary of the method: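 Differentiated HepaRG cells in serum-free induction medium exposed 48 h, in duplicate, to 8-point half-log series from 100 uM in 0.5% DMSO. HIF1A mRNA measured by TaqMan qRT-PCR, normalized to ACTB/GAPDH/POLR2A, fitted bidirectionally versus DMSO.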

[16] = read-out: 3-Hydroxy-3-Methylglutaryl-CoA Synthase 2 (HMGCS2), HMGCS2 (gene 3158); experiment: LTEA_HepaRG_HMGCS2: Life Technologies and Expression Analysis (LTEA) Assay for 3-Hydroxy-3-Methylglutaryl-CoA Synthase 2 (HMGCS2) using HepaRG (AID 2283504)
Summary of the method: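 qRT-PCR read-out of HMGCS2 transcript, normalised to three housekeeping genes, in HepaRG cells after 48 h chemical exposure. Eight-point curves from 100 uM, half-log dilutions, 0.5% DMSO vehicle; gain or loss fitted relative to DMSO baseline.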

HGF (gene 3082) = experiment: LTEA_HepaRG_HGF: Life Technologies and Expression Analysis (LTEA) Assay for Hepatocyte Growth Facto (HGF) using HepaRG (AID 2283505)
Summary of the method: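 HepaRG, 48 h dosing, 8-pt half-log series from 100 uM in 0.5% DMSO, duplicates. Readout: TaqMan qRT-PCR of HGF mRNA, housekeeping-normalized; bidirectional curve fit vs DMSO baseline.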

[17] = read-out: Insulin Like Growth Factor 1 (IGF1), IGF1 (gene 3479); experiment: LTEA_HepaRG_IGF1: Life Technologies and Expression Analysis (LTEA) Assay for Insulin Like Growth Factor 1 (IGF1) using HepaRG (AID 2283506)
Summary of the method: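 HepaRG, plated 48 h, then switched to serum-free induction media; test chemical 8-pt half-log from 100 uM (0.5% DMSO), duplicate, 48 h. Lysis in RLT, TaqMan qRT-PCR, norm. ACTB/GAPDH/POLR2A. Bidirectional fit vs DMSO.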

[18] = read-out: Intercellular Adhesion Molecule 1 (ICAM1), ICAM1 (gene 3383); experiment: LTEA_HepaRG_ICAM1: Life Technologies and Expression Analysis (LTEA) Assay for Intercellular Adhesion Molecule 1 (ICAM1) using HepaRG (AID 2283507)
Summary of the method: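 HepaRG, 48 h exposure, 8-pt half-log series from 100 uM, 0.5% DMSO vehicle, duplicates. Readout: TaqMan qRT-PCR mRNA, housekeeping-normalized (ACTB/GAPDH/POLR2A). Bidirectional curve fit vs DMSO baseline.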

Measured: AC50

Cytochrome P450 3A7 (Homo sapiens), sequence (P24462 whole entry, looked up): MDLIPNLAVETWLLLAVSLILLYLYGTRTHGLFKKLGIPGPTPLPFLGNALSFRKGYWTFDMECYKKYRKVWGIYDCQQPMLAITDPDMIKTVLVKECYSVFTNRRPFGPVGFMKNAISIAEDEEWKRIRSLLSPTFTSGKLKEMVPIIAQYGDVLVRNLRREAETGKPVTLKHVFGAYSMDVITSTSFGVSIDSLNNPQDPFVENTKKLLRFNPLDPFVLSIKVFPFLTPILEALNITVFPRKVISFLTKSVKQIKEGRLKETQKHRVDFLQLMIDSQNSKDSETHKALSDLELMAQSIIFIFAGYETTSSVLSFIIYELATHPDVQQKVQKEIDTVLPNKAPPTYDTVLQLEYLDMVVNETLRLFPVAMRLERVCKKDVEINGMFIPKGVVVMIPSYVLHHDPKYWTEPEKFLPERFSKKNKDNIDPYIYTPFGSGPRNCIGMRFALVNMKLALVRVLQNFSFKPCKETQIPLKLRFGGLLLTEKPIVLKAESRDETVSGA
Hypoxia-inducible factor 1-alpha (Homo sapiens), sequence (Q16665 whole entry, looked up): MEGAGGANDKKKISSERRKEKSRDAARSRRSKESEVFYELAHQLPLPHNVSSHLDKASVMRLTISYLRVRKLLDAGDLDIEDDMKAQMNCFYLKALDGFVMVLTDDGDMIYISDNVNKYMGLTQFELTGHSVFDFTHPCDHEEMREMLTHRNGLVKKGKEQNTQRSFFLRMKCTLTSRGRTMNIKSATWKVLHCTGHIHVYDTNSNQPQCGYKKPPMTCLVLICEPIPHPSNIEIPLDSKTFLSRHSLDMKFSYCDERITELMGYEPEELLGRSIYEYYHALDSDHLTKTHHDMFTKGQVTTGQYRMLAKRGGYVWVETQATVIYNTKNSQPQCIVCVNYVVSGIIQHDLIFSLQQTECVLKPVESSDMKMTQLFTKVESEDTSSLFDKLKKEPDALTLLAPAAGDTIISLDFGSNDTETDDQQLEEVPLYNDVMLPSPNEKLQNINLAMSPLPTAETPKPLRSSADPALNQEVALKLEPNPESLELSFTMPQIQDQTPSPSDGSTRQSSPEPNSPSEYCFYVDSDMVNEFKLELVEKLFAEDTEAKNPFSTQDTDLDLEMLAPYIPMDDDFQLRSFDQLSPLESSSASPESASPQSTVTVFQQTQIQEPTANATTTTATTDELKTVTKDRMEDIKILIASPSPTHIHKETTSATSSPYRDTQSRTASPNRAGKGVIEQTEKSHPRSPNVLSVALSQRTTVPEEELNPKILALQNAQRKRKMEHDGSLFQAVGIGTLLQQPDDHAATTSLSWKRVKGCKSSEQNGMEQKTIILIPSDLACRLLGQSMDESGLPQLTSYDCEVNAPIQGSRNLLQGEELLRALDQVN

CC(O)CO (stereo not given)
inactive: all assays above

c1ccc2c(c1)ccc1ccccc12
active: [5] 5.99 µM
inactive: all other assays above

O=[N+]([O-])c1ccc(O)cc1
inactive: all assays above

CCCCCCCCCCCCCCCS(=O)(=O)Oc1ccccc1
active: [5] 8.39 µM | [17] 27.5 µM
inactive: all other assays above

Nc1cccc2c(N)cccc12
active: [6] 50 µM | [8] 10.1 µM | [9] 50 µM
inactive: all other assays above

CN1CCN(c2ccccc2/C=C2\SCCN(c3ccc(Cl)c(Cl)c3)C2=O)CC1
active: [1] 50 µM | [3] 83 µM | [4] 50 µM | [6] 50 µM | [7] 15.8 µM | [8] 93.9 µM | [14] 71.9 µM | [16] 60.3 µM | [17] 12 µM | [18] 98.9 µM
inactive: [2] | [5] | CYP3A5 (gene 1577) | [9] | [10] | [11] | [12] | [13] | [15] | HGF (gene 3082)
